# Screens: PubChem BioAssay, several laboratories
# Hits are enriched below; roughly 1.6% of the tested compounds scored in any of these assays.
# PABP FP inh: PABP poly(A) RNA binding inhibitors, primary screen, biochemical, fluorescence polarization, uHTS. Polyadenylate-binding protein 1 (Homo sapiens), P11940. calls only at 35 µM. 290,000 compounds, 1% hits;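 further: calls also rest on retests at 20 µM and on dose response follow-up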
# PERK inh: block of dimerizer-induced PERK translation repression, primary screen, PERK inhibitor project, CHO PERK-DD cells, SEAP luminescence, HTS | AID 1416, 2008 | inhibition, % at 5.6 µM | CHO PERK-DD fusion, SEAP luminescence translation reporter | 220,000 compounds, 0.17% hits;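 active means inhibition above the mean inhibition of all tested compounds plus 3 SD, set separately per screening campaign, cut at about 2.9% in these data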;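 further: PERK kinase domain activated by AP20187 dimerizer at 100 nM; 0% = DMSO with dimerizer and 100% = rapamycin at 8.4 µM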
# eIF4H FP inh: human eIF4H binding inhibitors, primary screen, translation initiation inhibitor project, biochemical, uHTS, fluorescence polarization | Eukaryotic translation initiation factor 4H (Homo sapiens), Q15056 | eIF4H fluorescence polarization binding assay | inhibition, % at 35 µM | 290,000 compounds, 0.94% hits;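 further: calls also rest on retests at 20 µM and on dose response follow-up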
# eIF4E 4G PPI: eIF4E–eIF4G protein interaction inhibitors, primary screen, biochemical, uHTS, TR-FRET, eIF4GI fragment. AID 782, 2007. inhibition, % at 21.7 µM. Eukaryotic translation initiation factor 4E (Mus musculus) + Eukaryotic translation …. TR-FRET eIF4E-eIF4GI(517-606) binding, 2 h. 220,000 compounds, 0.37% hits;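 active means inhibition above about 30%, limit read from the data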;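 further: 0% = full FRET control wells and 100% = background wells lacking eIF4GI fragment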
# PABP1 MLLE inh: inhibitors of PABP1 MLLE–PAM2 peptide binding, primary screen, biochemical, fluorescence polarization, FITC-PAM2, GST-MLLE; Polyadenylate-binding protein 1 (Homo sapiens), P11940; inhibition, % at 20 µM; 360,000 compounds, 0.36% hits; in the data active means inhibition above about 35%, passing the limit was not always enough;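 further: plate controls were DMSO wells with GST-MLLE for no effect and wells lacking GST-MLLE protein for full effect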
# Active calls of the source: *; i = inactive; ? = inconclusive; . = no result given; + = active, no number. Unless noted, how the calls were made is not given here.
SMILES,PABP FP inh,PERK inh,eIF4H FP inh,eIF4E 4G PPI,PABP1 MLLE inh
O=C(NC(=S)N1CCCc2ccccc21)c1ccccc1,i,2,3,4,34
CC(=O)Nc1nc2n(n1)C(c1ccc(F)cc1)C=C(c1ccccc1)N2 (centres undefined),i,0,-8,4,34
CCNC(=S)N/N=C/c1cn(Cc2ccc(F)cc2)c2ccccc12,+,-1,82*,2,8
COC(=O)c1ccc(C2C(C(=O)c3cc4ccccc4o3)=C(O)C(=O)N2c2cc(C)on2)cc1 (centres undefined),+,.,?,.,-35
CCCOC(=O)CCCN1C(=O)/C(=C2\SC(=S)N(CCCC(=O)OCCC)C2=O)SC1=S,i,3.4*,-19,-7,29
O=C1NC(=S)N/C1=C/c1ccc2c(c1)OCO2,+,.,56,.,-24
O=C(Nc1ccc(OCc2ccccc2)cc1)Nc1ccccc1C(=O)NCCCN1CCOCC1,i,-2,-7,1,-3
O=C(/C=N/O)Nc1ccc2sc3ccccc3c2c1,i,0,-1,5,-4
CCSc1nnc(NC(=O)CSc2sc3c(O)cc(=O)[nH]c3c2C#N)s1,+,.,91*,.,-21
CC(C)NC(=O)CCCC(=O)NC(C)C,+,1,2.2*,-4,3
O=C(O)CC(Cc1ccccc1)C(=O)NCC12CC3CC(CC(C3)C1)C2 (centres undefined),i,3.2*,-5,3,9
Cc1ccc(NC(=S)Nc2ccc(Cl)c(Cl)c2)c(OC(F)F)c1,i,0,-5,4,14
CCCC(=O)Nc1sc(C)c(C)c1C#N,i,1,-12,0,31
O=C(CN1CCC(C(=O)c2ccc(F)cc2)CC1)Nc1ccccc1Cl,i,.,4,.,-3
CC(C)(C)N1CC23CCC(C[C@@H]2C1=O)O3 (some centres undefined),.,.,.,.,-8
COc1cc(NC(=O)c2cccs2)c(C(=O)OCC(=O)NCc2ccco2)cc1OC,+,-1,89*,-9,-24
CCc1c(O)nc(SCC(=O)N2CCc3cc(OC)c(OC)cc3[C@@H]2C)[nH]c1=O,i,.,0,.,43*
O=c1[nH]c2cc3c(cc2cc1CN(CCCO)Cc1nnnn1Cc1ccc(F)cc1)OCO3,i,1,4,2,46*
C/C=C/C=C/C(=O)[C@@H]1[C@@H]([C@]2(C)OC(=O)C(C)=C2O)[C@H]2/C(=C(O)/C=C/C=C/C)C(=O)[C@]1(C)C(=O)C2(C)O (some centres undefined),i,.,61*,-21,-8
C=CCN1C(=O)/C(=C/c2ccc(O)cc2)S/C1=N/c1nccs1,i,-1,-8,13,-99
O=C(CNCC(=O)Nc1ccc(F)c(F)c1F)Nc1ccc(F)c(F)c1F,i,.,9,.,2
O=C(CSc1nnc(-c2cccnc2)o1)Nc1ccccc1F,.,.,.,.,44*
CCN1CCc2nc3sc(C(=O)N4CCc5ccccc5C4)c(N)c3cc2C1,+,.,98*,.,-27
COc1cccc(CNC(=O)CN2C(=O)CSc3ccc(S(=O)(=O)N4CCCC4)cc32)c1,i,0,-1,1,5
COCc1cc(=O)n2[nH]cc(-c3ccsc3)c2n1,i,.,5,.,-4
SMILES,PABP FP inh,PERK inh,eIF4H FP inh,eIF4E 4G PPI,PABP1 MLLE inh
Cn1nc(C(F)(F)F)c(-c2ccccc2)c1NC(=O)CCC(=O)O,i,3.5*,-15,-1,-2
Cc1c(C(=O)NCc2ccc3c(c2)cc(C)n3C)cccc1[N+](=O)[O-],i,-1,19,-5,48*
CCCCCc1c2c(cc(O)c1C(=O)O)OC(=O)c1c(cc(OC)cc1C(=O)CCCC)O2,+,1,62,6,-6
C(=C\c1ccccc1)/CSc1ccccn1,+,1,+,-1,-10
COc1ccccc1NC(=O)/C=C\c1ccco1,i,.,6,.,7
Nc1cc2c3c(cccc3c1)C(=O)N(CCN1CCCC1)C2=O,+,1,114*,6,74
CCCCCNC(=O)CSC1=N/C(=C\c2ccc(Cl)c(Cl)c2)C(=O)N1CC,i,3.0*,-2,-12,28
